# Pol III holo inh: qHTS Assay for Inhibitors of DNA Polymerase III Holoenzyme System; AID 603, 2007; Potency, µM (series often up to 57.1 µM), for inactives: at the highest dose activity change, negative = inhibition; reconstituted DNA polymerase III holoenzyme replication, biochemical; hit rate 0.25% among 71,000; further: potency means the concentration at half of the fitted maximal effect; on the % scale 0 is the no-effect control and ±100 the full control effect
#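 Reconstituted *E. coli* holoenzyme (0.35 nM Pol III, 1 nM beta, 154 nM SSB, 2 nM primase) was preincubated with compound for 15 min at RT. Synthesis on 1.4 nM ssM13Gori ran 35 min, then was stopped with PicoGreen/EDTA and read as dsDNA fluorescence.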
# ERK AVP block: qHTS Assay for Inhibitors of the ERK Signaling Pathway using a Homogeneous Screening Assay. HEK293-V1b, vasopressin-stimulated pERK AlphaScreen. Potency, µM (top dose mostly 57.5 µM), inactives show top-dose activity, negative = inhibition, hits mostly inhibitors. hit rate 0.99% among 72,000. AID 995, 2007; further: potency means the concentration at half of the fitted maximal effect; on the % scale 0 is the no-effect control and ±100 the full control effect; nearly all actives have a fitted effect of over 55% in size
#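 Overnight-seeded V1b-HEK293 cells in 1% FBS got compound, then vasopressin (25 nM final, 5 min, 37C), then lysis buffer. AlphaScreen detection of phospho-ERK; activity normalized to basal and full-stimulation controls.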
# p53ts 39C tox: qHTS Screen for Compounds that Selectively Target Cancer Cells with p53 Mutations: Cytotoxicity of p53ts Cells at the Nonpermissive Temperature; hit rate 1.5% among 130,000; H1299-p53A138V viability at 39C, ATP luminescence, 24 h; Potency, µM (titrated, usually from 46.1 µM), without a hit: at the top dose activity change, negative = cell killing, usual class: cytotoxic; further: potency means the concentration at half of the fitted maximal effect; on the % scale 0 is the no-effect control and ±100 the full control effect; nearly all actives have a fitted effect of over 55% in size
# Tau filament bind: qHTS Assay for Tau Filament Binding. Potency, µM (titrated, usually from 57.1 µM), for inactives: top-dose activity change, negative = inhibition. recombinant tau filaments, thioflavin S fluorescence, 15 h; filaments grown with octadecylsulfate alongside compound. AID 596, 2007. hit rate 2% among 71,000;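 further: potency means the concentration at half of the fitted maximal effect; on the % scale 0 is the no-effect control and ±100 the full control effect; actives lower thioflavin S fluorescence by blocking filaments or displacing dye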
# Target sequence (P10636 whole entry, looked up): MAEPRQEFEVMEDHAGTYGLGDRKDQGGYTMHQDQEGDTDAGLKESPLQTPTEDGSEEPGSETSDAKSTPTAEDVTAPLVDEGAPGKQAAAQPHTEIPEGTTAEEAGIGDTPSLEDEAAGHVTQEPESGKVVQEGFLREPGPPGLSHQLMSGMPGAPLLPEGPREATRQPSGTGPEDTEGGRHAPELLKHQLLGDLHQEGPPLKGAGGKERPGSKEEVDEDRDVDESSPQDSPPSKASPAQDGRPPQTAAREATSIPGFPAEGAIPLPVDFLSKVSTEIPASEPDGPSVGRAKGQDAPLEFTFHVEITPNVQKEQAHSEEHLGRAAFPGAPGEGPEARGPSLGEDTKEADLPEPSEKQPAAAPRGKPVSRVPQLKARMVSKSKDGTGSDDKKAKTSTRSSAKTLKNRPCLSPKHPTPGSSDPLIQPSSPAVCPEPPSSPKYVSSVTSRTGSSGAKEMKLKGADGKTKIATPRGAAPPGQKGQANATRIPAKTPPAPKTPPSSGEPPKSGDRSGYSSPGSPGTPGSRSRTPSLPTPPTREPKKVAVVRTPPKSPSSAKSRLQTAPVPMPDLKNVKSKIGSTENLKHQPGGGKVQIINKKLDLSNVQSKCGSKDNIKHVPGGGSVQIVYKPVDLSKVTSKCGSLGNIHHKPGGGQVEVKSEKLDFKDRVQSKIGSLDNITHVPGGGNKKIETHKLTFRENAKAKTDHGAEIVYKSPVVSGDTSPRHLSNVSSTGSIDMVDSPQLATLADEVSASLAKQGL
#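 Assay mix: 1 uM His-tagged tau, 30 uM sodium octadecylsulfate, thioflavine S dye in HEPES/NaCl/DTT buffer. Compound is added prior to the inducer. Fluorescence after 15 h at 37 C.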
# YjeE inh: qHTS Assay for Inhibitors of YjeE | Potency, µM | hit rate 0.05% among 71,000 | purified YjeE enzyme, qHTS inhibition assay | AID 605, 2007
#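 Purified YjeE (10 uM) with BODIPY Texas Red-labeled ADP probe (2 uM); compounds pin-transferred, 15 min at room temperature. Binding inhibition read as decreased fluorescence polarization; ADP titration as control.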
# p53ts 32C tox: qHTS Screen for Compounds that Selectively Target Cancer Cells with p53 Mutations: Cytotoxicity of p53ts Cells at the Permissive Temperature; H1299-p53A138V at 32C, ATP luminescence viability, 24 h; Potency, µM (top dose mostly 46.1 µM), for the others: at the highest dose activity change, negative = cytotoxicity, actives largely listed as cytotoxic; hit rate 0.93% among 130,000;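 further: potency means the concentration at half of the fitted maximal effect; 0% = DMSO and -100% = full killing by reference compound; nearly all actives have a fitted effect of over 55% in size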
#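 Viability by ATPlite luminescence after 24 h compound treatment (up to 46 uM) at the permissive 32C. Cells are H1299 carrying p53 A138V. Scale runs from DMSO basal to 100 uM tamoxifen as full kill; AC50 from Hill fits.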
# Numbers without * were called inactive; i = inactive; ? = inconclusive; . = not tested or not shown; ! = a repeat was not active; [ ] = remark or other dose. A selection: hits, their analogues and other compounds. The true share with any hit is near 3.2%. The call rests on the fitted dose curve; in most records, active means well fitted curve in the direction sought with a large enough effect; inconclusive means small, poorly fitted or top-dose-only effect, or another doubt; inactive means no such curve, though single readings can be large; an effect the other way counts as inactive or inconclusive.
SMILES,Pol III holo inh,ERK AVP block,p53ts 39C tox,Tau filament bind,YjeE inh,p53ts 32C tox
COc1ccc2nc(NC(=O)c3ccoc3C)sc2c1,-5%,-16%,?,69%,i,7.9µM*
COc1cccc(NC(=O)CSc2nnc(NC(=O)NC3CCCCC3)s2)c1,.,.,13µM*,.,.,11µM*
COc1cc(C(=O)CC2(O)C(=O)N(Cc3ccccc3Cl)c3ccccc32)cc(OC)c1OC (stereo not given),.,.,-13%,.,.,9%
O=C(NC1CCCCC1)c1cnn2c(C(F)(F)F)cc(-c3ccco3)nc12,-4%,-3%,43%,10µM*,i,7%
CCOc1ccc(NC(=O)CSc2oc(-c3ccc(F)cc3)nc2S(=O)(=O)c2ccc(C)cc2)cc1,.,.,?,.,.,-19%
CCCCN(CCCNC(=O)c1cc(Nc2ccc(OC)c(OC)c2)nc2ccccc12)Cc1ccccc1,.,.,13µM*,.,.,-3%
Cc1ccc(NC(=O)NC2=N/C(=C(/C#N)C(=O)N3CCCC3)c3ccccc32)cc1,0%,6%,7%,5µM*,i,9%
COc1ccc(Cl)cc1NS(=O)(=O)c1ccc(S(=O)(=O)N2CCCC2)cc1,1%,25µM*,9%,-18%,i,16%
Cc1cc(NCc2ccc(Cl)cc2)n2cnnc2n1,.,.,-13%,.,.,-10%
CC(=O)Nc1nc(C)nc(-c2ccccc2OC(C)=O)n1,1%,-10%,-2%,-5%,i,-3%
O=C(c1cnccn1)N1CCC2(CCCN(C(c3ccccc3)c3ccccc3)C2)CC1,2%,40µM*,?,-1%,i,-17%
Cc1ccsc1CN(C(=O)COc1cccc(C)c1C)C1CCS(=O)(=O)C1 (stereo not given),.,.,19%,.,.,-6%
CCC(C(=O)NCCc1cc(OC)ccc1OC)n1nc(C)c2sc3ccccc3c2c1=O (stereo not given),.,.,-18%,.,.,-15%
COC(=O)c1cc(Nc2nc3ccccc3nc2NS(=O)(=O)c2ccc(C)cc2)ccc1Cl,.,.,-8%,.,.,-14%
CCN(CC)CCCn1c(-c2ccccc2)nc2c(NCCOC)nc(C)nc21,-5%,-22%,-3%,12%,i,-8%
CCc1nnc(NC(=O)c2cccc(OC)c2)s1,0%,-4%,?,6%,i,13µM*
CCCCN(CCCC)S(=O)(=O)c1ccc(C(=O)Nc2nnc(CSC)o2)cc1,-1%,10%,16µM*,-4%,i,-20%
CCOc1ccccc1NC(=O)c1nn(C)c2c1CSc1ccccc1-2,.,.,16µM*,.,.,-1%
Cc1cccc(Cc2nnc(NC(=O)c3cccc(S(=O)(=O)N4CCOCC4)c3)s2)c1,.,.,5%,.,.,4%
Cc1cc(C)c(C#N)c(SCC(=O)Nc2ccccc2C(N)=O)n1,-5%,-28%,2µM*,3%,i,13µM*
CC(C)(C)NC(=O)Nc1ccc2nccnc2c1,1%,-22%,?,-3%,i,?
COCCn1c(C)cc(C(=O)COC(=O)c2n[nH]c3ccccc23)c1C,-3%,?,2µM*,38%,i,1µM*
COc1ccc(Cn2c(C(=O)O)c(CNCc3ccc(SC)cc3)c3ccc(OC)cc32)cc1,.,.,-12%,.,.,-5%
COc1ccc2sc(NC(=O)c3ccco3)nc2c1,-3%,13%,10µM*,-6%,i,10µM*
CCOC(=O)c1sc2ccccc2c1S(=O)(=O)Nc1ccc(N(C)C)cc1,.,.,-17%,.,.,5%
CN(C)CC(=O)N1c2ccccc2CCc2ccc(NC(=O)c3ccc(N)cc3)cc21,0%,12%,-14%,16µM*,i,-17%
COc1ccc(/C=C/C(=O)c2ccc(O)cc2O)cc1,.,?,41%,.,.,?
O=c1c(-c2ccc(O)cc2)coc2cc(O)cc(O)c12,0%,?,?,?,i,10µM*!

# Source: PubChem BioAssay
